Measured values as given in PubChem BioAssay (Tox21).
Where “and” joins values, the source holds several entries; their conditions need not be identical. Identical values can stand only once. Inconclusive results are not listed. A call without a number means that no potency is given here. A structure can be active in one record and inactive in another. Calls of active or inactive are those of the source. Unless noted, the call rests on the fitted dose curve.

Experiments:
[1] = Nuclear factor erythroid 2-related factor 2/antioxidant responsive element (Nrf2/ARE) small molecule agonists: qHTS cell viability counter screen in human keratinocytes (AID 1919968; active means well fitted curve in the direction sought with a large enough effect in the repeat runs; an effect the other way counts as inactive or inconclusive; further: nearly all actives have a fitted effect of over 55% in size; further: potency means the concentration at half of the fitted maximal effect)
Procedure, shortened: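 CellTiter-Fluor fluorescence, read 1 h after reagent, gave viability in the same wells as the ARE-luciferase assay. KeratinoSens cells (1,500/well) had 23 h compound exposure at 37 C/5% CO2 following 5 h plating.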

[2] = Nuclear factor erythroid 2-related factor 2/antioxidant responsive element (Nrf2/ARE) small molecule agonists: luciferase reporter gene qHTS assay in human keratinocytes (AID 1919969); further: nearly all actives have a fitted effect of over 35% in size; further: potency means the concentration at half of the fitted maximal effect
[3] = molecular target: Gonadotropin-releasing hormone receptor (Homo sapiens) (UniProt P30968); test: Human gonadotropin-releasing hormone receptor (GnRHR) small molecule agonists, calcium flux assay in GnRHR-HEK293 cells (AID 1920063); further: nearly all actives have a fitted effect of over 35% in size; further: potency means the concentration at half of the fitted maximal effect
Gonadotropin-releasing hormone receptor (Homo sapiens), sequence (P30968 whole entry, looked up): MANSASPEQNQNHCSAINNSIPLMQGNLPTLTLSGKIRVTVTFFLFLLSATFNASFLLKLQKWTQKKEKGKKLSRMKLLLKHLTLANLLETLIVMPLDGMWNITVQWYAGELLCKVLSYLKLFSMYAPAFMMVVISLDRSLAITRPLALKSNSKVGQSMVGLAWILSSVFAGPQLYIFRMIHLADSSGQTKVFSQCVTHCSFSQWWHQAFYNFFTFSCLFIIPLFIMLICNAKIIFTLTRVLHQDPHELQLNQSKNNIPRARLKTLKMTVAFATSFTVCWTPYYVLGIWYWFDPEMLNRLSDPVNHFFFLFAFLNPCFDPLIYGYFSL
Procedure, shortened: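 Agonist mode: compounds at 15 concentrations, in triplicate, went onto calcium dye-loaded GnRHR-HEK293 cells. Intracellular calcium was then followed as 480/540 nm fluorescence at 1 s intervals over 3 min.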

[4] = molecular target: KiSS-1 receptor (Homo sapiens) (UniProt Q969F8); test: Human kisspeptin (KISS1R) small molecule agonists, calcium flux assay in KISS1R-HEK293 cells (AID 1920064; active means well fitted curve in the direction sought with a large enough effect in the repeat runs; an effect the other way counts as inactive or inconclusive)
KiSS-1 receptor (Homo sapiens), sequence (Q969F8 whole entry, looked up): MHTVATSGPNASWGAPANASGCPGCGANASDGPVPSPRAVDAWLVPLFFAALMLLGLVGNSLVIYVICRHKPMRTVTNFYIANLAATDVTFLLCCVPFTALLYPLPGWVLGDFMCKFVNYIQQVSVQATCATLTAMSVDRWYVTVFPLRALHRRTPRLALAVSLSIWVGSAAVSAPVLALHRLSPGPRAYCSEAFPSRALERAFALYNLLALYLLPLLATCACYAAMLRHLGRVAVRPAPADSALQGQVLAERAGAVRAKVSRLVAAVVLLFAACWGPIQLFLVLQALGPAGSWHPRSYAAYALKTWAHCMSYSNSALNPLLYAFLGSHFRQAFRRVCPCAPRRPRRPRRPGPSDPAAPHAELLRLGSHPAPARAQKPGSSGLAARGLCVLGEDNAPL
Procedure, shortened: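 Agonist mode: intracellular calcium rise tracked at 1 s intervals over 3 min (480/540 nm) immediately after compound addition to dye-loaded KISS1R-HEK293 stable cells. Each compound tested at 15 concentrations in triplicate.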

[5] = G protein-coupled receptor (GPCR) small molecule agonists, calcium flux assay: HEK293 wild type cell line counter screen (AID 1920065)
Procedure, shortened: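 Calcium flux counter screen: compound added in agonist mode at 15 concentrations in triplicate to dye-loaded parental HEK293 cells. Fluorescence (480/540) read kinetically for 3 min; ATP served as positive control.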

[6] = p53 small molecule agonists, cell-based qHTS assay with human liver microsomes: qHTS cell viability counter screen (AID 1963579); further: nearly all actives have a fitted effect of over 45% in size; further: potency means the concentration at half of the fitted maximal effect
Procedure, shortened: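 Metabolic activation used human liver microsomes and NADPH, both 0.5 mg/mL final, over 16 hours at 37 C on p53RE-bla cells (4,000/well). Cytotoxicity measured by CellTiter-Glo luminescence, 30 min at room temperature.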

[7] = p53 small molecule agonists, cell-based qHTS assay with rat liver microsomes: qHTS cell viability counter screen (AID 1963580); further: nearly all actives have a fitted effect of over 45% in size; further: potency means the concentration at half of the fitted maximal effect
Procedure, shortened: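 Luminescent ATP readout (CellTiter-Glo, 30 min at room temperature) reports viability of p53RE-bla HCT-116 cells after 16 h at 37 C with test compounds under metabolic activation by rat liver microsomes and NADPH at 0.5 mg/mL final each.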

[8] = p53 small molecule agonists, cell-based qHTS assay: qHTS cell viability counter screen (AID 1963581); further: nearly all actives have a fitted effect of over 45% in size; further: potency means the concentration at half of the fitted maximal effect
Procedure, shortened: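 Counter screen read by CellTiter-Glo luminescence (ATP content, 30 min at room temperature), run in the same wells as the beta-lactamase reporter read. HCT-116 p53RE-bla cells saw compounds for 16 h at 37 C.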

[9] = p53 small molecule agonists, cell-based qHTS assay (AID 1963582; active means well fitted activation curve with a large enough effect in the signal ratio in the repeat runs, not every such curve was filed as active; the % refers to the signal ratio)
Procedure, shortened: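 Read-out is beta-lactamase FRET fluorescence after 2 h at room temperature with LiveBLAzer B/G substrate. p53 response element-bla cells were treated 16 h at 37 C with compounds in DMSO, added 5 h after seeding.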

[10] = molecular target: 5-hydroxytryptamine receptor 2A (Homo sapiens) (UniProt P28223); test: 5-hydroxytryptamine receptor 2A (HTR2A) small molecule antagonists, cell-based qHTS assay (AID 1963586); further: nearly all actives have a fitted effect of over 45% in size
5-hydroxytryptamine receptor 2A (Homo sapiens), sequence (P28223 whole entry, looked up): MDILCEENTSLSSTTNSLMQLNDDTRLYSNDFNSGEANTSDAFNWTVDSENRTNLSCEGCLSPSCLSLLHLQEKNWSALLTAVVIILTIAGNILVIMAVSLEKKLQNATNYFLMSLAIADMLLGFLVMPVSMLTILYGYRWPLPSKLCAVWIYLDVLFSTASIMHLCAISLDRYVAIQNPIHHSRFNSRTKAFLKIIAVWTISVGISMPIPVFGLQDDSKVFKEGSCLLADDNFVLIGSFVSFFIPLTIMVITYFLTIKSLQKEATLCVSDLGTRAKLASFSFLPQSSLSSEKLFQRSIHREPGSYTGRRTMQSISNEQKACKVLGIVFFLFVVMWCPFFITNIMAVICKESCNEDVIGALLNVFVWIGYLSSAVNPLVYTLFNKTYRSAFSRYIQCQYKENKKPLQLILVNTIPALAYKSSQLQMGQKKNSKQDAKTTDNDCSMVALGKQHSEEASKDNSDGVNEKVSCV
Procedure, shortened: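 CHO cells stably expressing human HTR2A were plated for 18 h at 37 C, then loaded with calcium dye for 1 h. Compounds were preincubated 5 min at room temperature before DOI (4 nM solution) was added. Kinetic fluorescence was read for 3 min.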

[11] = molecular target: 5-hydroxytryptamine receptor 2A (Homo sapiens) (UniProt P28223); test: 5-hydroxytryptamine receptor 2A (HTR2A) small molecule agonists, cell-based qHTS assay (AID 1963587); further: nearly all actives have a fitted effect of over 30% in size; further: potency means the concentration at half of the fitted maximal effect
Procedure, shortened: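 HTR2A-CHO cells, plated 18 h at 37 C/5% CO2, dye-loaded 1 h at 37 C; compounds in DMSO added by pin tool (agonist mode). Intracellular calcium flux read as kinetic fluorescence on FDSS over 2 min at 1 s intervals.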

[12] = molecular target: Muscarinic acetylcholine receptor M1 (Homo sapiens) (UniProt P11229); test: Cholinergic receptor muscarinic 1 (CHRM1) small molecule antagonists, cell-based qHTS assay (AID 1963588); further: nearly all actives have a fitted effect of over 40% in size
Muscarinic acetylcholine receptor M1 (Homo sapiens), sequence (P11229 whole entry, looked up): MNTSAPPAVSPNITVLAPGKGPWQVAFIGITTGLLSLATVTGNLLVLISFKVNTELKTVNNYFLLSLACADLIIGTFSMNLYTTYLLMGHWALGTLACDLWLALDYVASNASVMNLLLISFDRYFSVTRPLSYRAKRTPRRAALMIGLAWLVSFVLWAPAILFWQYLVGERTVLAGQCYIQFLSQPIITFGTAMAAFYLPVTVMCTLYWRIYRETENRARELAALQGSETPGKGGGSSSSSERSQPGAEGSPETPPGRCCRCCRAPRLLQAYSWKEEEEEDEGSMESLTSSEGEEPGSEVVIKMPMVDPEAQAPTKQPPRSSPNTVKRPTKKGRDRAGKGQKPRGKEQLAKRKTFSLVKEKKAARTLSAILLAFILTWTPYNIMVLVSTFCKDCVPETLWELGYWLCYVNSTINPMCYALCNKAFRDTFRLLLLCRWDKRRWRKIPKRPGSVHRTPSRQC
Procedure, shortened: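 Compounds were tested at 15 concentrations in three independent runs. Dye-loaded CHRM1-CHO cells were exposed 5 min at room temperature before stimulation by acetylcholine added at 50nM. Intracellular calcium was read kinetically on FDSS for 3 min.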

[13] = molecular target: Muscarinic acetylcholine receptor M1 (Homo sapiens) (UniProt P11229); test: Cholinergic receptor muscarinic 1 (CHRM1) small molecule agonists, cell-based qHTS assay (AID 1963589); further: nearly all actives have a fitted effect of over 35% in size; further: potency means the concentration at half of the fitted maximal effect
Procedure, shortened: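 Agonist-mode calcium-flux screen: compounds at 15 concentrations, three independent runs, were pin-transferred onto dye-loaded human CHRM1-CHO cells. Fluorescence was then recorded kinetically every second over minutes.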

[14] = cAMP Responsive Elements (CRE) small molecule antagonists, cell-based qHTS assay (AID 1963591; active means well fitted inhibition curve with a large enough effect in the signal ratio in the repeat runs, not every such curve was filed as active; the % refers to the signal ratio)
Procedure, shortened: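 Antagonist mode: compounds are added alongside the adenylyl cyclase activator NKH477 (0.25 uM final) to CRE-bla HEK293T cells for 3 h. LiveBLAzer FRET substrate, 2 h at room temperature, reports bla expression.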

[15] = molecular target: Beta-2 adrenergic receptor (Homo sapiens) (UniProt P07550); test: Adrenergic beta2 receptor (ADRB2) small molecule antagonists, cell-based qHTS assay (AID 1963592); further: nearly all actives have a fitted effect of over 50% in size; further: potency means the concentration at half of the fitted maximal effect
Beta-2 adrenergic receptor (Homo sapiens), sequence (P07550 whole entry, looked up): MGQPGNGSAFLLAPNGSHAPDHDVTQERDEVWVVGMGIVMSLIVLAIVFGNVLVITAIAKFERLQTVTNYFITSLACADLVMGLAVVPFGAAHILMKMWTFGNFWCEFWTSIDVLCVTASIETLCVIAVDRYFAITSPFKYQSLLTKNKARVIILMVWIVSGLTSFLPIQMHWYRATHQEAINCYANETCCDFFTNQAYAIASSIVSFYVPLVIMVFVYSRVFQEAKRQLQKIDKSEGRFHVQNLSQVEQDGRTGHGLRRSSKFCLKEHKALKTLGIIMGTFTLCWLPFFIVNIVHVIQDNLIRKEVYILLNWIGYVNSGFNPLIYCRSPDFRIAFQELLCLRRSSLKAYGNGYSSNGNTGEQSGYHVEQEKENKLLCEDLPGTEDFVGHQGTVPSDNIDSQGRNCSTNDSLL
Procedure, shortened: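 Assay format: CHO-ADRB2 cells, 18-20hr seeding at 37C/5% CO2, then compound plus 1nM isoproterenol agonist mix for 0.5hr RT. Homogeneous time-resolved fluorescence cAMP detection after 1hr, expressed as 665/615 nm ratio.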

[16] = molecular target: Beta-2 adrenergic receptor (Homo sapiens) (UniProt P07550); test: Adrenergic beta2 receptor (ADRB2) small molecule agonists, cell-based qHTS assay (AID 1963593); further: potency means the concentration at half of the fitted maximal effect;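 on activation: CHO cells stably overexpressing human ADRB2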
Procedure, shortened: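 CHO cells stably over-expressing ADRB2 were plated overnight at 37C, then dosed with compounds plus a stimulation mix containing 100uM IBMX and 25uM Ro-20-1724 for 0.5hr at room temperature. cAMP was measured by HTRF competition, 1hr.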

[17] = molecular target: D(2) dopamine receptor (Homo sapiens) (UniProt P14416); test: Dopamine D2 receptor (DRD2) small molecule agonists, cell-based qHTS assay (AID 1963594); further: nearly all actives have a fitted effect of over 35% in size
D(2) dopamine receptor (Homo sapiens), sequence (P14416 whole entry, looked up): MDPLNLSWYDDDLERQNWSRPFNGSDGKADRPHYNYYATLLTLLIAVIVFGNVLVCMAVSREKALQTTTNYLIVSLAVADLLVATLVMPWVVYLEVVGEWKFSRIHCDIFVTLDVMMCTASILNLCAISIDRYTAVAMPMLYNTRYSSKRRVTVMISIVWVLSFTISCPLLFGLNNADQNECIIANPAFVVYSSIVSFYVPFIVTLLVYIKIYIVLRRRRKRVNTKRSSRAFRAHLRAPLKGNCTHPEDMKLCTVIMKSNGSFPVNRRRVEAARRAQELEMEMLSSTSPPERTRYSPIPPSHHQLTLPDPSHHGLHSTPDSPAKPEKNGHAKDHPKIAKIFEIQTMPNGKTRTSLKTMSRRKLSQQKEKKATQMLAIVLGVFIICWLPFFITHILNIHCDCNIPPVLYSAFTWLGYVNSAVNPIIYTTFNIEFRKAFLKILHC
Procedure, shortened: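 HEK293 cells stably expressing DRD2 were cultured 24 h at 37 C, then given Ro20-1724 (0.1 mM final) and compounds for 10 min at room temperature. NKH477 (200nM) was then added for 30 min. cAMP was read by HTRF.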

[18] = molecular target: D(2) dopamine receptor (Homo sapiens) (UniProt P14416); test: Dopamine D2 receptor (DRD2) small molecule antagonists, cell-based qHTS assay (AID 1963595; active means well fitted inhibition curve with a large enough effect in the signal ratio in the repeat runs, with a control signal flat; the % refers to the signal ratio; further: potency means the concentration at half of the fitted maximal effect)
Procedure, shortened: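 In this cell-based antagonist screen, compounds act for 10 min at room temperature before a 30 min challenge with 12 nM quinpirole and 200 nM NKH477. cAMP is quantified by HTRF competition in DRD2-HEK293 cells containing 0.1 mM Ro20-1724.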

[19] = cAMP Responsive Elements (CRE) small molecule agonists, cell-based qHTS assay (AID 1963590)
Procedure, shortened: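 Agonist mode: compound added to CRE-bla HEK 293T cells (2,000/well, 18 h after plating) for 3 h at 37 C/5% CO2. Reporter activity detected via FRET beta-lactamase substrate, 2 h room-temperature loading.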

[20] = p53 small molecule agonists, cell-based qHTS assay with human liver microsomes (AID 1963577);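 further: p53 response element beta-lactamase reporter cells with liver microsomes plus NADPH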
Procedure, shortened: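 With metabolic activation: human liver microsomes (0.5 mg/mL final) plus NADPH (0.5 mg/mL final) added alongside compounds to p53RE-bla cells; 16 h 37 C exposure; beta-lactamase read by LiveBLAzer fluorescence.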

| Compound | Potency [1] | Potency [2] | Potency [3] | Potency [4] | Potency [5] | Potency [6] | Potency [7] | Potency [8] | Potency [9] | Potency [10] | Potency [11] | Potency [12] | Potency [13] | Potency [14] | Potency [15] | Potency [16] | Potency [17] | Potency [18] | Potency [19] | Potency [20] |
| --- | --- | --- | --- | --- | --- | --- | --- | --- | --- | --- | --- | --- | --- | --- | --- | --- | --- | --- | --- | --- |
| CCCCN(CC)C(=O)SCCC | inactive | inactive | inactive | inactive | inactive | inactive | inactive | inactive | inactive | inactive | inactive | inactive | inactive | inactive | inactive | inactive | inactive | inactive |  |  |
| Clc1ccc(C(c2ccc(Cl)cc2)C(Cl)(Cl)Cl)cc1 | 38.8 µM (active) | inactive | inactive | inactive | inactive | inactive |  | inactive | inactive |  | inactive | inactive | inactive | inactive | inactive | inactive | inactive |  | inactive |  |
| Oc1cc(Cl)ccc1Oc1ccc(Cl)cc1Cl | 22.2 µM (active) and 29.8 µM (active) | inactive | inactive | inactive | inactive | 16.6 µM (active) and inactive | 37.2 µM (active) and inactive | 26.3 µM (active) | inactive | inactive | 35.5 µM (active) | inactive | inactive |  | 52.6 µM (active) |  | inactive | 55.8 µM (active) |  |  |
| CCCCCCC#N | inactive | inactive | inactive | inactive | inactive | inactive | inactive | inactive | inactive | inactive | inactive |  | inactive | inactive | inactive |  | inactive | inactive | inactive |  |
| N#Cc1ccc(O)cc1 | inactive | inactive | inactive | inactive | inactive | inactive | inactive | inactive |  | inactive | inactive |  | inactive | inactive | inactive |  | inactive | inactive | inactive |  |
| CCNc1nc(Cl)nc(NCC)n1 | inactive | inactive | inactive | inactive | inactive |  |  | inactive | inactive | inactive | inactive | inactive | inactive | inactive | inactive | inactive | inactive | inactive | inactive | inactive |
| O=NN1CCCCC1 | inactive | inactive | inactive | inactive | inactive | inactive |  | inactive | inactive | inactive | inactive | inactive | inactive | inactive | inactive |  | inactive | inactive | inactive |  |
| CCCCC(CC)CO[N+](=O)[O-] (centres undefined) | inactive | inactive | inactive | inactive | inactive | inactive | inactive | inactive | inactive | inactive |  | inactive | inactive | inactive | inactive | inactive | inactive | inactive |  |  |
| CC(=O)[O][Hg][c]1ccccc1 | 1.08 µM (active) and 2.17 µM (active) and 3.35 µM (active) | 864 nM (active) and 2.66 µM (active) | 34.4 µM (active) and 24.5 µM (active) | inactive | inactive | 4.04 µM (active) and 5.13 µM (active) | 3.6 µM (active) and 5.76 µM (active) and 11.2 µM (active) | 1.61 µM (active) and 4.08 µM (active) and 5 µM (active) |  | inactive |  | inactive | 43.6 µM (active) |  |  | 4.73 µM (active) |  | 6.06 µM (active) and 2.73 µM (active) and 5.96 µM (active) |  |  |
| COP(=O)(NC(C)=O)SC (centres undefined) | inactive | inactive | inactive | inactive | inactive | inactive | inactive | inactive | inactive | inactive |  | inactive | inactive | inactive | inactive | inactive | inactive | inactive | inactive |  |
| c1cc2c3c(cccc3c1)CC2 | inactive | inactive | inactive | inactive | inactive | inactive | inactive | inactive | inactive |  | inactive | inactive | inactive | inactive | inactive |  | inactive | inactive | inactive |  |
| CCCCOC(=O)CCC(=O)OCCCC | inactive | inactive | inactive | inactive | inactive | inactive | inactive |  | inactive | inactive | inactive | inactive | inactive | inactive | inactive |  | inactive | inactive | inactive |  |
| NC(=S)c1c(Cl)cccc1Cl | inactive | inactive | inactive | inactive | inactive | inactive | inactive | inactive | inactive | inactive | inactive | inactive | inactive | inactive | inactive |  | inactive | inactive | inactive |  |
| CCCCN(CCCC)N=O | inactive | inactive | inactive | inactive | inactive | inactive | inactive | inactive | inactive | inactive | inactive | inactive | inactive | inactive | inactive |  | inactive | inactive | inactive |  |
| CNC(=O)O/N=C(\SC)C(=O)N(C)C | inactive | inactive | inactive | inactive | inactive | inactive | inactive | inactive | inactive | inactive | inactive | inactive | inactive | inactive |  | inactive | inactive | inactive | inactive |  |
